Compound activity (PubChem)
Marburg entry inh – qHTS for inhibitors of binding or entry into cells for Marburg Virus; Marburg virus pseudotyped entry inhibition, cell reporter; Potency, µM (doses to about 37.8 µM), inactives show at the highest dose activity change, negative = inhibition, hits mostly inhibitors; hit rate 1.8% among 300,000; AID 540276, 2011; calls by dose curve; tested in HEK293 cells; also: potency is read from the fitted curve at half-maximal effect; % is scaled to controls: 0 for no effect and ±100 for the full control effect
SARS PLpro yeast-1 – qHTS of Yeast-based Assay for SARS-CoV PLP; S. cerevisiae expressing SARS-CoV PLpro, growth rescue; Potency, µM (highest dose often 32.9 µM), for the others: at the top dose activity, positive = growth rescue, hits mostly activators; hit rate 0.19% among 330,000; calls by dose curve; also: potency is read from the fitted curve at half-maximal effect; 0% is about no effect; nearly all actives have a fitted effect of over 55% in size
HCV inhibitor – qHTS Assay for Inhibitors of Hepatitis C Virus (HCV). hit rate 3.4% among 340,000. Potency, µM (series often up to 41.8 µM), without a hit: at the top dose activity change, negative = inhibition, usual class: inhibitors. AID 651820, 2012. Huh7.5.1 HCVcc-Cre infection, luciferase reporter, 44 h; active = well fitted inhibition curve with a large enough effect; inconclusive = small, poorly fitted or top-dose-only effect, or another doubt; inactive = no such curve, though single readings can be large or run the other way; also: potency is read from the fitted curve at half-maximal effect; % is scaled to controls: 0 for no effect and ±100 for the full control effect
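Compounds are dispensed onto cells plated 4 h earlier at 1,000 per well, with HCVcc-Cre virus (about 0.5 moi) added next. Following 44 h of culture, luminescent signal is measured for 15 sec after 15 min with substrate at room temperature.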
Lassa entry inh – qHTS for Inhibitors of binding or entry into cells for Lassa Virus; Lassa virus pseudotype entry inhibition, cell reporter; Potency, µM (series often up to 37.9 µM), for inactives: at the highest dose activity change, negative = inhibition, usual class: inhibitors; hit rate 1.2% among 300,000; AID 540256, 2011; calls by dose curve; tested in HEK293 cells; also: potency is read from the fitted curve at half-maximal effect; % is scaled to controls: 0 for no effect and ±100 for the full control effect; nearly all actives have a fitted effect of over 50% in size
HCMV antiviral – qHTS Assay for inhibitors of the human cytomegalovirus (HCMV); hit rate 4.5% among 410,000; activity change, negative = inhibition, % at 57.5 µM; HFF cells, HCMV-luciferase reporter, 72 h; stronger effect = lower value; in the data active = activity change below about -60%; inconclusive = no clear call, values can overlap the other calls; inactive = above about -39%; also: % is scaled to controls: 0 for no effect and ±100 for the full control effect
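Compounds were evaluated in HFFs infected with an HCMV luciferase reporter virus (MOI 1 PFU/cell). Luciferase in lysates collected 72 h post infection served as the replication measure.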
FMDV inh – High Throughput Screening for Foot and Mouth Disease Virus Antivirals; FMDV antiviral cell-based qHTS; Potency, µM (top dose mostly 57.9 µM), for inactives: at the top dose activity change, negative = inhibition, most hits filed as inhibitors; hit rate 1.2% among 410,000; AID 1159524, 2015; calls by dose curve; tested in HEK293T cells; also: read-out not given here; potency is read from the fitted curve at half-maximal effect; % is scaled to controls: 0 for no effect and ±100 for the full control effect; nearly all actives have a fitted effect of over 45% in size
SARS PLpro yeast-2 – qHTS of Yeast-based Assay for SARS-CoV PLP: Hit Validation; hit rate 19% among 1,000; calls only; yeast expressing SARS-CoV PLpro, growth phenotype rescue; shares compounds with SARS PLpro yeast-1; call rule not given here
An asterisk follows results filed as active; i = inactive; ? = inconclusive; . = no result shown; + = active, no number; [ ] = remark or other dose. An excerpt weighted towards active compounds, which were near 8% of everything screened.

SMILES | Marburg entry inh | SARS PLpro yeast-1 | HCV inhibitor | Lassa entry inh | HCMV antiviral | FMDV inh | SARS PLpro yeast-2
CCCCCC(=O)N1C[C@@H](n2cc(COC(=O)c3ccccc3)nn2)[C@H](O)C[C@H]1c1ccccc1 | . | . | . | 3.2%[46.1 µM] | . | . | .
CCN(CC(=O)Nc1ccc(NC(C)=O)cc1)C(=O)/C=C/c1c(C)nn(-c2ccc(F)cc2)c1C | 20.3% | ? | 0.9% | ? | 2.0 | -19.2% | i
N#Cc1ccc(-c2cn3c(n2)SCC3)cc1 | . | 2.8% | -8.8% | . | 0.8 | 47.6% | .
COc1cc2nc(CN3C(=O)c4ccccc4C3=O)oc(=O)c2cc1OC | 0.2% | 22.4µM* | 5.6% | 1.8% | -19.6 | -17.0% | i
Cc1oc2cc(OCc3cnn(-c4ccccc4)c3)ccc2c(=O)c1Oc1ccccc1F | 1.6% | 2.51µM* | 6.6% | -1.4% | -19.3 | ? | i
Cc1csc(NC(=O)C2CCN(S(=O)(=O)c3cccs3)CC2)n1 | ? | 0.1% | ? | -14.7%[46.1 µM] | ? | ? | .
Cc1ccc(S(=O)(=O)Nc2ccc(O)c3ncccc23)cc1 | . | ? | ? | . | 19.2 | -10.9% | +
CCCCNC(=O)c1nc2ccc(Br)cc2nc1-c1cccc(Br)c1 | . | . | . | . | -5.9 | . | .
CCOc1ccc(C(=O)Nc2ccccc2N2CCOCC2)cc1 | 2.7%[46.1 µM] | -3.1% | -13.6% | -11.3% | ? | -19.2% | .
Oc1ccccc1/C=N/Nc1ncc(Br)cn1 | -24.1% | ? | ? | -5.4% | -98.1* | 49.4% | i
C=CCc1cccc(/C=N/NC(=O)C(C)Nc2ccc(C)cc2)c1O (centres undefined) | ? | ? | 10µM* | ? | -89.4* | ? | i
Brc1ccc(C2N3CCCN23)cc1 (centres undefined) | 22.3% | 17.8µM* | 6.9% | 15.3% | 24.6 | 1.6% | ?
O=C(Nc1nc2c(F)cc(F)cc2s1)C1CCN(C(=O)c2ccc(F)cc2)CC1 | 20.2%[46.1 µM] | -6.3% | -19.8% | 23.0% | 11.4 | -12.0% | .
Cc1csc(N/N=C/c2ccc(O)c([N+](=O)[O-])c2)n1 | 1.3% | 10µM* | -3.7% | ? | 10.7 | 56.3% | +
C[C@H](CO)N1C[C@H](C)[C@@H](CN(C)C(=O)Nc2ccccc2)Oc2c(NC(=O)NC3CCCCC3)cccc2C1=O | . | ? | 1.5% | . | -18.1 | 45.9% | i
CCCCn1c(C)cc2c(c1=O)C1O[C@](c3ccc(OC)cc3)(Cc3cc(OC)c(OC)cc31)O2 | . | 5.7%[6.58 µM] | . | . | . | . | .
COC(=O)c1sccc1S(=O)(=O)N(CC(=O)NCc1ccc(F)cc1)c1ccc(C)c(C)c1 | . | . | . | -16.7%[46.1 µM] | 3.2 | 0.0% | .
CCCCNC(=S)NC(=O)c1ccccc1Br | 12.2% | 11.2µM* | -0.5% | 5.3% | -11.3 | 35.5% | +
CS(=O)(=O)Cc1ccc(C(=O)NNC(=O)c2cc(-c3ccccc3)n[nH]2)cc1 | 1.7% | -0.1% | 29.7% | 6.3% | 26.0 | -6.6% | .
Cc1c(N/N=C(\C#N)C(=O)c2ccc(Cl)cc2)c(=O)n(-c2ccccc2)n1C | 4.11µM* | 12.6µM* | ? | ? | -100.1* | -2.1% | i
OC(COC(c1ccccc1)c1ccccc1)CN1CCN(c2cccc(Cl)c2)CC1 (centres undefined) | ? | -10.4% | ? | -29.5%[46.1 µM] | 10.8 | -4.7% | .
Cc1ccc(S(=O)(=O)N2CCC(=O)N(CCOC(=O)NCc3ccccc3)CC2)cc1 | -0.9% | 6.0% | -0.6%[8.37 µM] | 7.6% | 13.6 | 21.9% | .
COc1ccc(C(=O)Nc2nc3ccc(S(=O)(=O)N4CCCC4)cc3s2)cc1 | . | . | . | 23.7%[46.1 µM] | -5.0 | 40.2% | .
CC(C)C(=O)Nc1cccc(C(=O)Nc2nnc(C(C)(C)C)s2)c1 | 0.1% | ? | -29.1% | 17.7% | 31.4 | 1.5% | i
Cc1c(C(=O)N2CCN(S(=O)(=O)c3cccs3)CC2)oc2ccc(F)cc12 | . | -1.6% | 15.9% | . | -27.2 | -17.7% | .
SMILES | Marburg entry inh | SARS PLpro yeast-1 | HCV inhibitor | Lassa entry inh | HCMV antiviral | FMDV inh | SARS PLpro yeast-2
O=c1c2c3c(sc2nc2n1CCCCC2)CCCC3 | 19.0% | 4.47µM* | -16.2% | 0.4% | 60.4 | 37.4% | i
COc1cc(Cl)c(C)cc1N1C(=O)[C@@H]2C[C@H]1CN2Cc1ccccn1 | . | . | . | . | . | -10.6% | .
CCc1nc2c(OCCC3CCCCC3)cccn2c1N(C)C(=O)CC(C)C | . | . | . | . | 47.4 | ? | .
CCN1CCc2c(sc(NC(=O)Nc3ccc(Cl)c(Cl)c3)c2C(N)=O)C1 | ? | ? | ? | -10.9% | 37.9 | -11.3% | i
Cc1ccc(C)c(NC(=O)CSc2c(C)cnc3c2c(=O)n(C)c(=O)n3C)c1 | . | . | . | 4.6%[46.1 µM] | 12.9 | -10.6% | .
CCCCCCOC(=O)C(C#N)c1nc2ccccc2nc1N1CCN(C)CC1 (centres undefined) | ? | ? | ? | ? | -15.7 | -26.7% | i
CS(=O)(=O)c1nc(S(=O)(=O)c2ccc(Cl)cc2)c(NCCCn2ccnc2)s1 | . | 0.7% | 14.7% | . | -40.0 | 15.7% | .
CCC1(C)Cc2c(sc(NC(=S)NC(=O)c3ccccc3)c2C#N)CO1 (centres undefined) | 14.1% | -29.6% | 6.6% | 0.7% | 7.5 | -1.6% | .
N#CC1=C(N)Oc2c(ccc3cccnc23)C1c1ccccc1 (centres undefined) | . | 0.3% | ? | . | -25.1 | ? | .
O=C(CN1Cc2ccccc2OC(c2ccsc2)C1)NCc1ccc2c(c1)OCO2 (centres undefined) | . | . | . | . | . | -2.6% | .
Cc1cccc(OCCNc2cc(N3CCN(CCO)CC3)ccc2[N+](=O)[O-])c1 | ? | 12.6µM* | ? | 15.1% | -3.2 | 19.7% | i
COc1cc(OC)cc(C(=O)N2CCN(C(=O)COc3ccccc3)CC2)c1 | 4.9%[46.1 µM] | . | . | -3.5%[46.1 µM] | 18.6 | -10.4% | .
COC(=O)C1CN(C(=O)COc2ccccc2C)c2ccccc2O1 (centres undefined) | 6.9%[46.1 µM] | -2.0% | 3.9% | 0.3%[46.1 µM] | -12.1 | 19.5% | .
COc1cccc(C(CNC(=O)C2CCN(C(=O)Nc3ccccc3)CC2)N(C)C)c1 (centres undefined) | ? | ? | -2.0% | 3.1% | 12.1 | 12.3% | i
Cc1cc(C)cc(C(=O)N(c2ccccn2)C(C)c2ccco2)c1 (centres undefined) | -17.2% | ? | -13.2% | -5.2% | 8.5 | 30.7% | i
C[C@@H]1CN([C@H](C)CO)C(=O)c2c(c3ccccc3n2C)-c2ccccc2CO[C@H]1CN(C)Cc1ccc(Oc2ccccc2)cc1 | . | . | . | . | -19.4 | -22.1% | .
CCOC(=O)c1[nH]c2ccc(Cl)cc2c1NC(=O)c1nonc1C | 9.3% | ? | ? | -1.8% | 10.4 | -17.1% | +
